Shown are actives, neighbours in structure and some others; about 2.2% of the full set was active somewhere.
TDP43 rescue = rescues yeast growth from TDP-43 toxicity | actives 1.8% (n = 410,000) | AID 652104 | Potency, µM (doses to about 46.1 µM), hits mostly activators | TDP-43 expressing yeast growth rescue, BacTiter-Glo, 24 h; note: nearly all actives have a fitted effect of over 50% in size
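Galactose-induced TDP-43 yeast, OD600=0.02, compound pinned; 24 hr, 30 deg C; BacTiter-Glo luminescence for growth. Inhibitors of TDP-43 toxicity read as activators.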
Abeta yeast res = compounds reversing amyloid beta toxicity in yeast; actives 0.063% (n = 410,000); yeast expressing A-beta42, growth rescue, OD600, 48 h; response scale: 0% DMSO, 100% iron-clioquinol control; Potency, µM (highest dose often 46.1 µM), most hits filed as activators; AID 1347071; note: nearly all actives have a fitted effect of over 55% in size
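Yeast A-beta toxicity model in growth medium with pinned compounds, 48 h at 30 C; growth read as absorbance at 600 nm. Normalized to FeCl3/clioquinol equimolar mix (positive) and DMSO (negative).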
Mito fusion yeast = mitochondrial division inhibition or fusion activation; S. cerevisiae fusion-defective mutant growth rescue, CellTiterGlo 48 h; Potency, µM (doses to about 46.1 µM), hits mostly activators; actives 0.23% (n = 320,000); note: nearly all actives have a fitted effect of over 45% in size
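Read-out: ATP-based luminescence (CellTiterGlo, 10 min ambient) reporting growth of fusion-defective ts yeast after 48 hours at 37C on glycerol/ethanol YPEG medium in the presence of compound.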
aSyn yeast inh = inhibitors of alpha-synuclein toxicity in yeast | Yeast expressing alpha-synuclein, growth rescue, BacTiter-Glo, 24 h | Potency, µM (doses to about 46.1 µM), hits mostly activators | actives 0.14% (n = 370,000); note: nearly all actives have a fitted effect of over 65% in size
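Screening used galactose-induced yeast with toxic alpha-synuclein levels, exposed to compound for 24 hr at 30 deg C. Cell growth, read with BacTiter-Glo luminescence, gave the measured signal.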
FUS yeast rescue = FUS proteinopathy suppression in yeast | S. cerevisiae FUS-expressing, growth rescue, OD600, 24 h | Potency, µM (series often up to 76.6 µM), actives largely listed as activators | actives 0.24% (n = 390,000); note: nearly all actives have a fitted effect of over 55% in size
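Absorbance at 600 nm, taken 24hr after compound addition, measured rescue of FUS-yeast growth at 30C. Induction used 2% galactose with seeding at OD 0.005. Controls: CP55940 from 92uM final, DMSO only.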
Of the large screens only hits and unclear results are named; the others gave an inactive call; ! = repeats disagree. Calls come from the whole dose curve; as a rule, active = well fitted curve in the direction sought with a large enough effect; inconclusive = small, poorly fitted or top-dose-only effect, or another doubt; inactive = no such curve, though single readings can be large; an effect the other way counts as inactive or inconclusive.

Cc1ccc(-c2ccc(CN3C(C)C(=O)N(Cc4cn(Cc5ccco5)nn4)CCS3(=O)=O)cc2)cc1 (stereo unspecified)	TDP43 rescue inconclusive, aSyn yeast inh inconclusive, FUS yeast rescue inconclusive (no result: Mito fusion yeast)
Cc1cc(NS(=O)(=O)c2ccc(-c3ccccc3)cc2)no1	TDP43 rescue 10µM, Abeta yeast res inconclusive
Cn1ccc2c(-c3ccc(F)cc3)cc3c(c21)C1CCC3C1 (stereo unspecified)	none (no result: Mito fusion yeast)
S=c1[nH]nc(Cc2ccc(Br)cc2)n1/N=C/c1ccc(Cl)cc1	TDP43 rescue 8.9µM, Abeta yeast res inconclusive
O=C(/C(=C/c1ccc(Cl)cc1)c1nc2ccccc2[nH]1)c1cccs1	TDP43 rescue 3.2µM
CC(C)OCCCNC(=O)c1cc2c(-c3ccc(Cl)cc3)nn(C)c2s1	none (no result: Mito fusion yeast, aSyn yeast inh)
CSc1ccc(-c2cc3c(c4c2ccn4C)C2CCC3C2)cc1 (stereo unspecified)	none (no result: Mito fusion yeast)
COc1ccc(-c2noc(C3CC(=O)N(c4ccc(C)c(F)c4)C3)n2)c(OC)c1 (stereo unspecified)	TDP43 rescue 13µM, FUS yeast rescue inconclusive (no result: Mito fusion yeast, aSyn yeast inh)
CC(=O)Nc1ccc(NC(=O)C2(C)Cc3c(-c4ccc(NC(C)=O)cc4)ccnc3O2)cc1 (stereo unspecified)	none (no result: Mito fusion yeast)
COc1ccc(C(C)NC(=S)NCc2ccc(F)cc2)cc1OC (stereo unspecified)	none
O=C(C[n+]1cccc(Cl)c1)c1ccc(O)c(O)c1	none (no result: TDP43 rescue, Abeta yeast res, Mito fusion yeast, FUS yeast rescue)
CC(C)C[C@@H]1Cc2[nH][nH]c(=O)c2[C@H](c2ccc(Cl)cc2)O1	TDP43 rescue inconclusive (no result: Mito fusion yeast)
COc1ccc(NC(=O)c2cc3c(s2)-c2c(C)cccc2OC3)c(OC)c1	none (no result: Mito fusion yeast, aSyn yeast inh)
CC(C)C1C(=O)N(Cc2cn(Cc3ccco3)nn2)CCS(=O)(=O)N1Cc1ccc(-c2ccc(Cl)c(Cl)c2)cc1 (stereo unspecified)	FUS yeast rescue inconclusive (no result: Mito fusion yeast)
O=C(NNc1nc2cc3c(cc2s1)OCO3)c1ccccc1	none
COc1cc(NC(=O)CSc2cc(=O)n(C)c3ccccc23)cc(OC)c1OC	none (no result: Mito fusion yeast, aSyn yeast inh)
Cc1cccc(C)c1-n1ncc(C(=O)Nc2ccc3c(c2)OCCO3)c1C1CCN(C(=O)OC(C)(C)C)CC1	TDP43 rescue inconclusive (no result: Mito fusion yeast, aSyn yeast inh)
CN(C)c1cc2c3ccccc3ccc2c2ccccc12	none (no result: TDP43 rescue, Abeta yeast res, Mito fusion yeast, FUS yeast rescue)
Fc1ccc(Nc2nnc(C(F)(F)F)s2)cc1	TDP43 rescue 13µM
CC(C)c1ccc(Nc2ncnc3c2nc2n3CCCC2)cc1	TDP43 rescue 14µM (no result: Mito fusion yeast, aSyn yeast inh)
COC(=O)c1ccc(COc2ccc(C(=O)c3ccccc3)cc2)o1	TDP43 rescue 11µM
O=C(O)c1ccc(CN2C(=O)CSC2=S)cc1	TDP43 rescue 18µM, aSyn yeast inh 13µM
Cc1ccc(C(=O)N2CCn3c4c(c5cc(C)ccc53)CCCC42)cc1 (stereo unspecified)	FUS yeast rescue inconclusive (no result: Mito fusion yeast, aSyn yeast inh)
Cc1ccc(C23CC4CC(CC(NC(=O)NN)(C4)C2)C3)cc1	TDP43 rescue inconclusive (no result: Abeta yeast res)
O=C(CCCc1ccccc1)Nc1nccs1	TDP43 rescue 11µM (no result: Mito fusion yeast)
CCSc1nnc(-c2ccncc2)o1	none
Cc1ccc(/C=C/C(=O)N2CC(C)CC(C)C2)o1 (stereo unspecified)	TDP43 rescue 25µM
CS(=O)(=O)Nc1ccccc1Oc1ccccc1	none
COc1ccc(Cl)cc1NC(=O)CSc1nc(-c2ccco2)cc(C(F)(F)F)n1	none (no result: Mito fusion yeast, aSyn yeast inh)
Cc1occc1C(=O)N1CCN(c2ccc(Cl)cc2)CC1	TDP43 rescue 10µM
CC[C@@H]1Cc2[nH][nH]c(=O)c2[C@@H](c2ccc(Cl)cc2)O1	TDP43 rescue 16µM (no result: Mito fusion yeast)
Cc1ccc(NS(=O)(=O)c2ccc3[nH]c4c(c3c2)CCCCCC4)cc1	TDP43 rescue 14µM (no result: Mito fusion yeast, aSyn yeast inh)
O=C(/C=C/c1c(F)cccc1Cl)N1CCc2ccccc2C1	TDP43 rescue 7.9µM, Mito fusion yeast inconclusive, aSyn yeast inh inconclusive
Cc1cc(C)nc(NC(=O)Cc2ccc(Cl)cc2)c1	TDP43 rescue 18µM
Cc1ccc2c(Cl)cc(Cl)c(OCC(=O)O)c2n1	TDP43 rescue 14µM
Cc1cccc(NC(=O)Cn2cnc3ccc(S(=O)(=O)N4CCC(C)CC4)cc3c2=O)n1	FUS yeast rescue 35µM
CCC(C)Nc1nc(N)c([N+](=O)[O-])c(NCc2ccccc2)n1 (stereo unspecified)	TDP43 rescue 18µM
Cc1nc(-c2ccccn2)nc(SCC(=O)c2ccccc2)c1Cl	TDP43 rescue 18µM
COc1cc(C(C[N+](=O)[O-])c2c(C)[nH]c3ccccc23)ccc1O (stereo unspecified)	none
CC(C)c1ccc([C@@H]2O[C@H](CCc3ccccc3)Cc3[nH][nH]c(=O)c32)cc1	TDP43 rescue 16µM, FUS yeast rescue inconclusive (no result: Mito fusion yeast)
Cc1[nH]c2ccc(C(=O)N3CCN(c4ccc(F)cc4)CC3)cc2c1C	TDP43 rescue 14µM
COc1cc(C(=O)NNc2nc3cc4c(cc3s2)OCO4)cc(OC)c1OC	none
Cc1cccc2sc(N(Cc3cccnc3)C(=O)Cc3ccccc3)nc12	TDP43 rescue 13µM (no result: Mito fusion yeast, aSyn yeast inh)
Cc1cccn2c(=O)c(/C=C(\C#N)C(N)=O)c(N3CCN(c4cccc(Cl)c4)CC3)nc12	TDP43 rescue 25µM, Mito fusion yeast inconclusive, FUS yeast rescue inconclusive
CCCC1Cc2c(sc(N)c2C#N)CO1 (stereo unspecified)	TDP43 rescue 13µM
CCc1ccc(N2C=C(C(=O)OC)C(c3ccc(OC)cc3)C(C#N)=C2N)cc1 (stereo unspecified)	TDP43 rescue inconclusive, aSyn yeast inh 25µM, FUS yeast rescue inconclusive (no result: Mito fusion yeast)
Fc1ccc(Nc2nc(NCc3ccco3)nc3nccnc23)cc1	none (no result: TDP43 rescue, Abeta yeast res, Mito fusion yeast, FUS yeast rescue)
COc1ccc(CNC(=O)C2(C)Cc3c(-c4ccc5c(c4)OCO5)ccnc3O2)cc1OC (stereo unspecified)	aSyn yeast inh 8.9µM (no result: Mito fusion yeast)
O=[N+]([O-])c1ccc(Cl)c(S(=O)(=O)/N=C(/Sc2ccc(Br)cc2)c2ccccc2)c1	none (no result: TDP43 rescue, Abeta yeast res, Mito fusion yeast, FUS yeast rescue)
O=C(Nc1cc(Sc2ccccn2)cc([N+](=O)[O-])c1)c1cccc(F)c1	TDP43 rescue 22µM, Mito fusion yeast 18µM (no result: FUS yeast rescue)
CC(=O)C(C(c1ccccc1)c1c[nH]c2ccccc12)[N+](=O)[O-] (stereo unspecified)	TDP43 rescue 13µM, Abeta yeast res inconclusive, aSyn yeast inh inconclusive
Cc1ccc(NC(=O)CSc2nnc(-c3cc4occc4n3C)n2-c2ccccc2C)c(C)c1	none (no result: Mito fusion yeast, aSyn yeast inh)
Cc1cc2cc(C)c3nnc(SCc4ccccn4)n3c2cc1C	none
CCOC(=O)c1sc(NC(=O)c2c(-c3ccccc3)c(-c3ccccc3)nn(C)c2=O)nc1C	TDP43 rescue 16µM, FUS yeast rescue inconclusive (no result: Mito fusion yeast, aSyn yeast inh)
CCOC(=O)c1c(-c2ccc(OC)cc2)csc1NC(=O)CCN1CCOCC1	Mito fusion yeast inconclusive
CCOC(=O)N1CCN(c2nc(C)c3c(n2)CC(C)CC3=O)CC1 (stereo unspecified)	TDP43 rescue 20µM

Screening data deposited in PubChem by National Center for Advancing Translational Sciences (NCATS).
